Measurements: PubChem BioAssay AID1159580 (chemical genetic matrix, 2015)
Screen size: about 5,500 compounds; about 2,000 (36%) were called active. Not shown: some 18% with an inconclusive outcome. Cut-off read from the data, not from the text of the source: active = normalized growth mostly below about 0.91 (no sharp cut-off); inconclusive = no clear call, values can overlap the other calls; inactive = mostly above about 0.92. This is one part of the list.

Test: chemical genetic growth profiling, strain panel (AID 1159580);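 note: tested at 20 µM; growth read once vehicle control cultures reached saturation at 30 °C; 1 = growth at the plate median or of vehicle wells; lower values mean less growth of the strain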
Conditions: S. cerevisiae deletion strains, growth OD

Measured: normalized growth

COc1cccc(/C=C/C(=O)O)c1C(C)C
inactive: locus YAL021C, strain ccr4, hits give low values 0.952 | locus YAL026C, strain drs2, hits give low values 0.983 | locus YAL030W, strain snc1, hits give low values 0.978 | locus YBL061C, strain skt5, hits give low values 0.973 | locus YBR009C, strain hhf1, hits give low values 1.01 | locus YBR023C, strain chs3, hits give low values 0.973 | locus YBR171W, strain sec66, hits give low values 0.969 | locus YBR231C, strain swc5, hits give low values 0.976 | locus YBR279W, strain paf1, hits give low values 0.995 | locus YCL011C, strain gbp2, hits give low values 0.999 | locus YCL016C, strain dcc1, hits give low values 0.982 | locus YCL069W, strain vba3, hits give low values 0.982 | locus YCR088W, strain abp1, hits give low values 0.977 | locus YDL005C, strain med2, hits give low values 0.96 | locus YDL040C, strain nat1, hits give low values 0.988 | locus YDR001C, strain nth1, hits give low values 0.983 | locus YDR069C, strain doa4, hits give low values 0.97 | locus YDR137W, strain rgp1, hits give low values 0.992 | locus YDR159W, strain sac3, hits give low values 0.917 | locus YDR195W, strain ref2 0.96 | locus YDR297W, strain sur2, hits give low values 0.973 | locus YDR334W, strain swr1, hits give low values 0.983 | locus YDR335W, strain msn5, hits give low values 0.994 | locus YDR392W, strain spt3, hits give low values 0.961 | locus YEL003W, strain gim4, hits give low values 0.994 | locus YEL037C, strain rad23, hits give low values 0.985 | locus YEL061C, strain CIN8 (second series), hits give low values 1 | locus YER015W, strain faa2, hits give low values 0.977 | locus YER016W, strain bim1, hits give low values 0.981 | locus YER111C, strain swi4, hits give low values 0.976 | locus YER155C, strain BEM2 (second series), hits give low values 0.967 | locus YFR010W, strain ubp6, hits give low values 0.99 | locus YGL167C, strain pmr1, hits give low values 0.978 | locus YGL173C, strain kem1, hits give low values 0.991 | locus YGL227W, strain vid30, hits give low values 0.985 | locus YGL240W, strain doc1, hits give low values 0.984 | locus YGL253W, strain hxk2, hits give low values 0.98 | locus YHR013C, strain ard1, hits give low values 0.957 | locus YHR027C, strain rpn1, hits give low values 0.995 | locus YHR142W, strain chs7, hits give low values 0.996 | locus YJL092W, strain hpr5, hits give low values 0.983 | locus YJL095W, strain BCK1 (second series), hits give low values 0.974 | locus YJL115W, strain asf1, hits give low values 0.972 | locus YJL129C, strain trk1, hits give low values 0.973 | locus YJL154C, strain vps35, hits give low values 0.983 | locus YJL164C, strain tpk1, hits give low values 0.985 | locus YJL166W, strain qcr8, hits give low values 0.982 | locus YJL187C, strain SWE1, hits give low values 0.998 | locus YKL160W, strain elf1, hits give low values 0.987 | locus YKR026C, strain gcn3, hits give low values 0.982 | locus YKR091W, strain srl3, hits give low values 0.999 | locus YLL001W, strain dnm1, hits give low values 0.988 | locus YLL026W, hits give low values 0.972 | locus YLL041C, strain sdh2, hits give low values 0.971 | locus YLR027C, strain aat2, hits give low values 0.989 | locus YLR221C, strain rsa3, hits give low values 0.999 | locus YLR258W, strain gsy2, hits give low values 0.986 | locus YLR262C, strain YPT6 (second series), hits give low values 1.03 | locus YLR320W, strain mms22, hits give low values 0.975 | locus YLR342W, strain FKS1, hits give low values 0.982 | locus YLR357W, strain rsc2, hits give low values 0.945 | locus YLR370C, strain arc18, hits give low values 0.993 | locus YLR384C, strain iki3, hits give low values 0.989 | locus YML120C, strain ndi1, hits give low values 0.979 | locus YMR058W, strain fet3, hits give low values 0.976 | locus YMR125W, strain sto1, hits give low values 0.988 | locus YMR129W, hits give low values 0.99 | locus YMR205C, strain PFK2, hits give low values 0.937 | locus YMR231W, strain pep5, hits give low values 0.977 | locus YNL071W, strain lat1, hits give low values 0.982 | locus YNL209W, strain ssb2, hits give low values 1.01 | locus YNL248C, strain rpa49, hits give low values 0.988 | locus YNL322C, strain KRE1 (second series), hits give low values 0.951 | locus YNR049C, strain mso1, hits give low values 0.967 | locus YOR001W, strain rrp6, hits give low values 0.998 | locus YOR070C, strain gyp1, hits give low values 0.999 | locus YOR080W, strain dia2, hits give low values 0.994 | locus YOR083W, strain WHI5, hits give low values 0.981 | locus YOR106W, strain vam3, hits give low values 1.01 | locus YOR265W, strain rbl2, hits give low values 0.973 | locus YOR270C, strain vph1, hits give low values 1.02 | locus YOR290C, strain snf2, hits give low values 0.98 | locus YPL051W, strain arl3, hits give low values 0.996 | locus YPL078C, strain atp4, hits give low values 1.01 | locus YPL106C, strain sse1, hits give low values 0.929 | locus YPL240C, strain hsp82, hits give low values 0.976
